Test [1] relates to PRMT1 (protein arginine N-methyltransferase 1). Nature of the test: PRMT1 binders on small-molecule microarrays, primary screen, biochemical, small-molecule microarray, 635 nm fluorescence (AID 1088).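 Further: binding of Prmt1 protein to compounds spotted on small-molecule microarray slides.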 As to conditions: small-molecule microarray binding, higher = more signal.
Test [2] is described as follows: yeast growth modulation, basal conditions, primary screen, YJM789 clinical isolate, OD600, 24 h (AID 1089).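 Further: growth of clinical yeast isolate S. cerevisiae YJM 789 seeded 1000 cells per well; test concentration not given here.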 As to conditions: S. cerevisiae YJM789 growth, higher = more signal, called active from +8 up or from −8 down.
Test [3] can be described thus: fission yeast growth modulation, primary screen, strain 972, OD600, 24 h, no modulator (AID 1090).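 Further: basal condition with compound alone and no growth modifier present; test concentration not given here.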 As to conditions: S. pombe 972 growth, higher = more signal, called active from +8 up or from −8 down.
Test [4] is described as follows: S. cerevisiae growth modulation with rapamycin, primary screen, strain BY4716, OD600, 96 h (AID 1091). Further: test concentration not given here. As to conditions: higher = more signal, called active from +8 up or from −8 down.
Test [5] addresses Torsin-1A-interacting protein 2 (Homo sapiens) (UniProt Q8NFQ8). Nature of the test: LULL1 binders on small-molecule microarray, primary screen, cell lysate, human LULL1 lysate, 635/667 nm fluorescence (AID 1092).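 Further: probe is lysate of COS7 cells overexpressing human LULL1; score merges per-feature 667 nm fluorescence with signal-to-noise.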 As to conditions: hLULL1 lysate binding, 635 nm fluorescence, higher = more signal.
A short description of test [6]: E. coli growth modulation, two-sided OD650, primary screen, E. coli filamentation project, strain DRC41, 24 h (AID 1093).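 Further: MC1000 strain lacking acrAB efflux and sulA so SOS filamentation is blocked; test concentration not given here.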 As to conditions: OD650, 24 h, higher = more signal, called active from +8 up or from −8 down.
The nature of test [7]: small-molecule microarray binders of probe aLefty2, primary screen, biochemical, biotinylated probe, 635/667 nm fluorescence (AID 1094).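 Further: score merges spot fluorescence near 667 nm with spot signal-to-noise ratio.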 As to conditions: higher = more signal.
Test [8] relates to Noggin (protein binding on small-molecule microarray). Nature of the test: Noggin binders on small-molecule microarray, primary screen, biochemical, 635/667 nm fluorescence (AID 1095).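 Further: score merges 667 nm feature fluorescence with signal to noise over triplicate slides.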 As to conditions: 635 nm fluorescence, higher = more signal.
For test [9], the target named is Neurogenic locus notch homolog protein 3 (Homo sapiens) (UniProt Q9UM47). Nature of the test: NOTCH3 binders on small-molecule microarray, primary screen, biochemical, 635/667 nm fluorescence (AID 1096). As to conditions: NOTCH3 binding, 635 nm fluorescence, higher = more signal.
Test [10] is described as follows: small-molecule microarray binders of probe aEGFR, primary screen, biochemical, biotinylated probe, 635/667 nm fluorescence (AID 1097).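 Further: probe is a biotinylated anti-EGFR antibody binding compounds printed on slides; score combines fluorescence near 667 nm and signal to noise of each spot.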 As to conditions: higher = more signal.

Activity calls are given as the source filed them.

Neurogenic locus notch homolog protein 3 (Homo sapiens), sequence (Q9UM47 whole entry, looked up): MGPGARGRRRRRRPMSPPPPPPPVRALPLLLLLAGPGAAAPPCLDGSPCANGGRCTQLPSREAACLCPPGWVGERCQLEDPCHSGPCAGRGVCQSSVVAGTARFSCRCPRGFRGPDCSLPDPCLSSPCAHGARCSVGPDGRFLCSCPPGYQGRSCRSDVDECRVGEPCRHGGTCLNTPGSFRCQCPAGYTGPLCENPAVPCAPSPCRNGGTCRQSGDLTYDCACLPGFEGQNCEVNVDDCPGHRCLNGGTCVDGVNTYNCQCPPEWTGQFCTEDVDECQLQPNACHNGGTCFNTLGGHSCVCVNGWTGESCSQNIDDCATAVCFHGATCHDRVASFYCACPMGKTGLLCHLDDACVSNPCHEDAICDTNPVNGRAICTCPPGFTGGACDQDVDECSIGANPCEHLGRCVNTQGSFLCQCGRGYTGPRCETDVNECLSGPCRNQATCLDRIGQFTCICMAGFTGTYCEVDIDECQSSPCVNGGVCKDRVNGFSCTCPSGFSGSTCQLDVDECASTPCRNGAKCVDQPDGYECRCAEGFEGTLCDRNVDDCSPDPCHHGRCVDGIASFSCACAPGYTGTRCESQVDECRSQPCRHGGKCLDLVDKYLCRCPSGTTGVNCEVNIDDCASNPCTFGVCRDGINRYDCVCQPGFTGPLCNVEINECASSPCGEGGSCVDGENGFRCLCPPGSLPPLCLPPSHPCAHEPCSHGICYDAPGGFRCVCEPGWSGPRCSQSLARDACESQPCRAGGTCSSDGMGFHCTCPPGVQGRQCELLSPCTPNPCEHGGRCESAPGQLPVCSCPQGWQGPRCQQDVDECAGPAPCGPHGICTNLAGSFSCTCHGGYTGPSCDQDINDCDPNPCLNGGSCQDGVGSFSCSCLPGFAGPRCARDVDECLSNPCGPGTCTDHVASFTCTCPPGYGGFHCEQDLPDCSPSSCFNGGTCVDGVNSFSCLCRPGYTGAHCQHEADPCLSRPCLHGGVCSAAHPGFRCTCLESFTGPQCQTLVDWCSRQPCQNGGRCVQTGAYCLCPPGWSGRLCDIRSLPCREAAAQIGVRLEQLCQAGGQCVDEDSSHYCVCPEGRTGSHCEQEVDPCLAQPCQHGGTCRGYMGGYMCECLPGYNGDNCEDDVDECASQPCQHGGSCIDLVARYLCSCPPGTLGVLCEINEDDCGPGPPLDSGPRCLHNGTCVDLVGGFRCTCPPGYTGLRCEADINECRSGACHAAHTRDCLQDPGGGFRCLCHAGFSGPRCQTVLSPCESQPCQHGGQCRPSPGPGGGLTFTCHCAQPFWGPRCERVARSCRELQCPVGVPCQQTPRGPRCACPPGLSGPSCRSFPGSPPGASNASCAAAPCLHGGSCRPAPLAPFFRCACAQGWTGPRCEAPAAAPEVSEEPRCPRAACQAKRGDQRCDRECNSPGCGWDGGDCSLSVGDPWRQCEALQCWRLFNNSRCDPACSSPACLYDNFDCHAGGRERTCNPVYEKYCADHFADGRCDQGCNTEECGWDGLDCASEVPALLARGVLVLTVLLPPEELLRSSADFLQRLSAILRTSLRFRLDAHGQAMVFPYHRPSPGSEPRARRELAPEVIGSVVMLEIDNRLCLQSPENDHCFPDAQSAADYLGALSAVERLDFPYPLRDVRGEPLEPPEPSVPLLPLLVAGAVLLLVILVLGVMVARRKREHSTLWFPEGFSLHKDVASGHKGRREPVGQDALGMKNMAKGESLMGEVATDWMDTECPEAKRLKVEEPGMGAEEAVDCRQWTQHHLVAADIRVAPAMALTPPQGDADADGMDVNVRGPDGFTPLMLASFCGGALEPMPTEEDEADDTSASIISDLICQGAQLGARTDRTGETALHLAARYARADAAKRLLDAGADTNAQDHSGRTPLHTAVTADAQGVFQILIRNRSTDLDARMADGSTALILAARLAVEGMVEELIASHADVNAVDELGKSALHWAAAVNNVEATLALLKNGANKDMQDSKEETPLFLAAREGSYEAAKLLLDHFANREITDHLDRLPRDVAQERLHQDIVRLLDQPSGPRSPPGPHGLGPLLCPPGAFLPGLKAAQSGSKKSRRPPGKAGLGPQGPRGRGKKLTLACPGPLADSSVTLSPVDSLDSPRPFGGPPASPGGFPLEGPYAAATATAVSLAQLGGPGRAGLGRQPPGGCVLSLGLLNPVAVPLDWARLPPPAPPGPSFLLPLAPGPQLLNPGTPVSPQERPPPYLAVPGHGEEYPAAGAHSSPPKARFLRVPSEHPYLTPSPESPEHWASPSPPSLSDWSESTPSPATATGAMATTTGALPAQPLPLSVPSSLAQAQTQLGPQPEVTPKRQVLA
Torsin-1A-interacting protein 2 (Homo sapiens), sequence (Q8NFQ8 whole entry, looked up): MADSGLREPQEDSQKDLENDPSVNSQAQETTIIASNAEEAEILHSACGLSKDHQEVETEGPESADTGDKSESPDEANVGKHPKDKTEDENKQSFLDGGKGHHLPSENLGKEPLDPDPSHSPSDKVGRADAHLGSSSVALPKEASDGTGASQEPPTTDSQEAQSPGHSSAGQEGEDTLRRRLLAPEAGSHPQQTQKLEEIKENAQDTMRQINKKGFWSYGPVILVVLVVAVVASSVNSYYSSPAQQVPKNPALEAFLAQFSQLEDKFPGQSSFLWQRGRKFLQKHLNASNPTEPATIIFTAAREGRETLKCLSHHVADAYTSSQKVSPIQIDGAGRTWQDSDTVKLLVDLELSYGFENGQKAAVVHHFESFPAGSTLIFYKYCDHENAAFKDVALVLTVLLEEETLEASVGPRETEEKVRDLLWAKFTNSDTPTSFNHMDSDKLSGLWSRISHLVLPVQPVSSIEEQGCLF

For `CC(=O)NCCCC[C@@H]1NC(=O)[C@@H]2C[C@H](C(=O)NCCCCN(C)C)[C@H](c3ccc(O)cc3)N2C1=O`, the composite z-score in [1] was -0.0942; in test [5], 1.65; in test [7], -0.0906; in test [8] it was -0.126; in [9], -0.322; in [10] it was -0.109. The z-score is -0.442 (inactive) in test [2], 0.169 (inactive) in [3], -0.687 (inactive) in test [4] and 1.14 (inactive) in [6].
With `O=C1N(CCS(=O)(=O)c2ccccc2)Cc2ccccc2[C@H]2OC(c3ccc(OCCCO)cc3)=N[C@@]12CCS(=O)(=O)c1ccccc1`, the composite z-score in test [1] came to 1.57; in [5], 3.01; in [7] it was 0.417; in [8] it was 0.894; in [9], 1.06; in test [10], 0.162. Moreover, the z-score was 1.91 (inactive) in test [2], 1.62 (inactive) in test [3], 8.55 (active) in test [4] and -0.409 (inactive) in test [6].
`Cc1ccc(S[C@]2(C(=O)O)CC(=O)N(C3Cc4ccccc4C3)[C@@H]2c2ccc(CO)cc2I)cc1`: the composite z-score in test [1] is 0.46; in test [5], 2.32; in test [7], 0.125; in [8] it was -1.02; in [9], -0.891; in test [10], -0.132. In addition, the z-score was -1.47 (inactive) in test [2], -1.01 (inactive) in test [3], 1.6 (inactive) in test [4] and -0.263 (inactive) in test [6].
Take `CCOC(=O)C1=CCC(C(C)(C)C)N(S(=O)(=O)c2ccc(C)cc2)C1` (stereo not given): the composite z-score in test [1] worked out at 1.54; in test [5], 3.3; in test [7], 0.0277; in [8], 1.47; in test [9] it was 1.13; in [10] it was 0.139. Further, the z-score is -0.792 (inactive) in test [2], -1.75 (inactive) in test [3], 1.66 (inactive) in test [4] and -0.756 (inactive) in test [6].
With `COCCOC(=O)N1C(=O)[C@@]2(c3cc(C#CC4=CCCCC4)ccc31)[C@H](C(=O)N1CCc3cc(OC)c(OC)cc3C1)[C@H]1C(=O)O[C@H](c3ccccc3)[C@H](c3ccccc3)N1[C@@H]2c1ccccc1OCCO`, the composite z-score in test [1] was determined as 1.01; in [5], 1.97; in [7], 0.0906; in test [8], 1.16; in [9] it was 1.09; in [10], 0.0238. The z-score in test [2] was 1.51 (inactive); in test [3], 1.35 (inactive); in test [4], 2.78 (inactive); in test [6], 0.982 (inactive).
On to `C=CCNC(=O)[C@H]1[C@@H]2C(=O)O[C@@H](c3ccccc3)[C@@H](c3ccccc3)N2[C@@H](c2ccc(O)cc2)[C@]12C(=O)N(C(=O)OCCOC)c1ccc(C#CCCO)cc12`, for which the composite z-score in test [1] was 1.58; in [5] it was 2.97; in test [7], -0.0916; in test [8], -0.176; in [9], -0.15; in test [10] it was -0.0163. For the same compound, the z-score is 1.16 (inactive) in test [2], -0.47 (inactive) in test [3], 0.804 (inactive) in test [4] and 1.07 (inactive) in test [6].
Consider `CC1=C2[C@@H](CCc3ccccc3)OB(O)C[C@@H]2n2c(=O)n(-c3ccccc3)c(=O)n2C1`, for which the composite z-score in test [1] was 1.02; in [5] it was 0.902; in [7] it was -0.179; in test [8], 0.416; in [9], 0.666; in test [10] it was -0.111. Also, the z-score in test [2] is -0.237 (inactive); in test [3] it was -1.51 (inactive); in [4], -0.535 (inactive); in test [6] it was -0.296 (inactive).
For `O=C1C2C=CC(C(O)c3ccc(F)cc3)N(Nc3ccccc3)C2C(=O)N1c1ccccc1` (stereo not given), the composite z-score is 0.435 in test [1]; 3.15 in [5]; 0.388 in test [7]; -1.2 in test [8]; 0.246 in test [9]; -0.0111 in [10]. For the same compound, the z-score in test [2] was 0.874 (inactive); in test [3], 1.31 (inactive); in test [4], 1.59 (inactive); in [6], -0.754 (inactive).
With `CCOC(=O)C1=CCC(c2ccc([N+](=O)[O-])cc2)N(S(=O)(=O)c2ccc(C)cc2)C1` (stereo not given), the composite z-score in [1] was -0.394; in test [5] it was 1.28; in test [7], 0.0478; in [8] it was -0.281; in test [9] it was 0.422; in test [10], 0.0296. The z-score is 1.33 (inactive) in test [2], 2.26 (inactive) in test [3], 4.61 (inactive) in test [4] and 0.638 (inactive) in test [6].
Consider `COC(=O)[C@@]1(Cc2ccccc2)[C@H]2c3cc(C(=O)N4CCCC4)n(Cc4ccc(C)o4)c3C[C@H]2CN1C(=O)c1ccccc1`, for which the composite z-score was -0.179 in [1]; 2.6 in test [5]; -0.0127 in test [7]; 0.231 in test [8]; 0.622 in [9]; 0.0226 in [10]. The z-score in [2] was -0.619 (inactive); in [3], 0.122 (inactive); in [4], -0.564 (inactive); in [6], -0.564 (inactive).
On to `C=CC[C@@]1(C(=O)NCC(O)CO)N=C(c2ccc(OCCCO)cc2)O[C@@H]1c1ccccc1N=[N+]=[N-]` (stereo not given in full), for which the composite z-score amounted to 1.18 in [1]; 3.79 in [5]; 0.208 in [7]; 0.84 in test [8]; 1.04 in test [9]; 0.0376 in test [10]. In addition, the z-score in [2] was -0.711 (inactive); in test [3] it was -1.89 (inactive); in test [4] it was 0.068 (inactive); in test [6] it was 1.01 (inactive).
Take `C=C(C(=O)CC[C@H](OC(C)=O)c1ccc(OCCO)cc1)C(C)C`: the composite z-score is 1.19 in test [1]; 0.739 in test [5]; -0.212 in test [7]; 1.22 in [8]; 0.801 in test [9]; -0.156 in test [10]. Besides, the z-score in test [2] was -24.6 (active); in [3], -20.5 (active); in [4] it was -4.29 (inactive); in test [6] it was 2.11 (inactive).
Take `CC(=O)Nc1cc(Br)ccc1C(=O)O`: the composite z-score is 0.183 in [1]; 1.33 in [5]; -0.0006 in test [7]; 0.201 in test [8]; 0.482 in test [9]; -0.156 in [10]. Moreover, the z-score in test [2] is -0.0103 (inactive); in test [3], 0.331 (inactive); in test [4], 0.178 (inactive); in test [6], -0.18 (inactive).
On to `CCOc1cc(C(O)C2C=CC3C(=O)N(c4ccccc4)C(=O)C3N2Nc2ccc([N+](=O)[O-])cc2)ccc1O` (stereo not given), for which the composite z-score is 1.07 in test [1]; 3.37 in test [5]; -0.0534 in test [7]; 0.0883 in test [8]; 0.782 in [9]; -0.067 in test [10]. For the same compound, the z-score is -0.441 (inactive) in test [2], 0.442 (inactive) in test [3], -0.364 (inactive) in test [4] and -0.961 (inactive) in test [6].

The values above are taken from PubChem BioAssay.
